# ALDH1A1 block – qHTS Assay for Inhibitors of Aldehyde Dehydrogenase 1 (ALDH1A1) | Aldehyde dehydrogenase 1A1 (Homo sapiens), P00352 | Purified ALDH1A1, NADH fluorescence, propionaldehyde substrate | Potency, µM (highest dose often 75.3 µM), inactives show at the highest dose activity, negative = inhibition, usual class: inhibitors | actives 7.3% (n = 220,000) | AID 1030, 2008;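 further: potency means the concentration at half of the fitted maximal effect; plate controls were no enzyme wells and a reference inhibitor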
# PNC assembly inh – High Content Assay for Compounds that inhibit the Assembly of the Perinucleolar Compartment | PC3M PTB-GFP, PNC prevalence imaging, 16 h; hits give low values | actives 3.1% (n = 140,000) | activity change (PNC), negative = inhibition, % at 10 µM;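 active means readout at or below -70, meaning at least 70% loss of cells showing the perinucleolar compartment, a nuclear body marking cancer cells; inconclusive means readout between -30 and a set limit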;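 further: plate controls were DMSO wells for no effect and camptothecin positive control wells for full effect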
#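 PC3M cells stably expressing PTB-GFP, 750–1000 cells/well, treated 16 h at 37 °C with compound (23 nl of library stock), in duplicate. After paraformaldehyde fixation and Hoechst stain, imaged at 20x; PNC prevalence scored by image analysis.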
# LMNA splice mod – qHTS Assay for Modulators of Lamin A Splicing. Potency, µM (highest dose often 46.1 µM), for inactives: top-dose ratio change, negative = inhibition, hits mostly inhibitors. HeLa LMNA splicing GFP/RFP minigene ratio, 48 h. AID 1487, 2009. actives 0.01% (n = 200,000); active means well fitted inhibition curve with a large enough effect in the signal ratio, with a control signal flat, not every such curve was filed as active; inconclusive means small, poorly fitted or top-dose-only effect, or effect the other way, or a change in a side signal; the % refers to the signal ratio; further: potency means the concentration at half of the fitted maximal effect
#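 S3 HeLa cells stably expressing lamin A-EGFP splicing minigene plus DsRed2, 600 cells/well, 48 h compound exposure at 37C. Laser-scanning cytometry; analysed as GFP (500-530 nm)/RFP (575-640 nm) total intensity ratio; 0.5% DMSO vehicle.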
# KinaseGlo FLuc – Counterscreen for Luciferase (Kinase-Glo TM) Inhibition. Luciferin 4-monooxygenase (Photuris pensylvanica), Q27757. Kinase-Glo luciferase, ATP luminescence, 8 min. Potency, µM (series often up to 38.3 µM), for the others: top-dose activity change, negative = inhibition, usual class: inhibitors. actives 0.28% (n = 200,000); active means well fitted inhibition curve with a large enough effect; inconclusive means small, poorly fitted or top-dose-only effect; further: potency means the concentration at half of the fitted maximal effect; nearly all actives have a fitted effect of over 60% in size
#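 Inhibition of Kinase-Glo luciferase light generation was assessed at 10 uM ATP in pH 7.2 imidazole buffer, with luminescence measured after eight minutes at ambient temperature.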
# HPGD block – qHTS Assay for Inhibitors of HPGD (15-Hydroxyprostaglandin Dehydrogenase). Potency, µM, for the others: at the highest dose activity change, negative = inhibition, hits mostly inhibitors. AID 894, 2007. actives 4.3% (n = 150,000). purified HPGD, NADH fluorescence kinetic, PGE2 substrate. 15-hydroxyprostaglandin dehydrogenase [NAD(+)] (Homo sapiens), P15428; further: potency means the concentration at half of the fitted maximal effect
# Target sequence (P15428 whole entry, looked up): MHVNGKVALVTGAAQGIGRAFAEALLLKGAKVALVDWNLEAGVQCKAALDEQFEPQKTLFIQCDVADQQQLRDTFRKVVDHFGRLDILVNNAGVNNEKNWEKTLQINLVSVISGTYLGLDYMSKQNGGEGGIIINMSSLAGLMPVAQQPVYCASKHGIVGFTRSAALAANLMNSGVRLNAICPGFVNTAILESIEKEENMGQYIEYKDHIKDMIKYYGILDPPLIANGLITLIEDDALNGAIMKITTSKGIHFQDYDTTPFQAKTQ
#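 NADH formation kinetics: reaction with 30 uM PGE2 and 1 mM NAD+ (final), 20 nM enzyme, Tris-HCl pH 8 with Tween 20, after 15 min compound preincubation at room temperature. Fluorescence change, last versus first of five reads.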
# Starred values were filed as active, the others as inactive; ? = inconclusive; / = not tested or not shown; [ ] = another dose, or the depositor's remark. Sampled rows, rich in hits. Any-hit rate of the full collection: about 10%. Unless noted, the call rests on the fitted dose curve; in most records, active means well fitted inhibition curve with a large enough effect (not every such curve was filed as active); inconclusive means small, poorly fitted or top-dose-only effect, or another doubt; inactive means no such curve, though single readings can be large or run the other way. Unless noted, on the % scale 0 is the no-effect control and ±100 the full control effect.
SMILES,ALDH1A1 block,PNC assembly inh,LMNA splice mod,KinaseGlo FLuc,HPGD block
COc1ccc2c(c1OC)C(=O)OC2Nc1nc(-c2cc3ccccc3oc2=O)cs1 (centres undefined),?,-7,?,?,-25%
CC(C)(C)NC(=O)COC(=O)c1ccc(NC(=O)CC#N)cc1,19%,/,/,-2%,/
COc1cccc2c1CCC1=CC(=O)CC[C@@]12C,?,/,/,-6%,-8%
O=C(COC(=O)c1cc(S(=O)(=O)N2CCCCC2)ccc1N1CCOCC1)NCCc1ccc(F)cc1,?,/,-6%[46 µM],-3%,/
Cc1ccc(NC(=O)c2cc(S(=O)(=O)NCCC3=CCCCC3)ccc2F)cc1,22µM*,?,?,3%,-21%
COc1ccc(-c2nc3cnc(N4CCN(C)CC4)nc3n(CCC#N)c2=O)cc1,?,/,/,2%,?
CCCCN(CCO)CCCC,-14%,/,/,/,-10%
[O-][n+]1c2c(c3c4non(O)c4ccc31)CCCC2,-12%,11,?,1%,7.9µM*
O=C(NCCSc1c[nH]c2ccccc12)c1ccco1,-2%,-5,-17%,-2%,16µM*
[N-]=[N+]=CC(=O)C(Cc1ccccc1)N1C(=O)c2ccccc2C1=O (centres undefined),2.8µM*,11,2%,-4%,-13%
Cc1[nH]c2ccccc2c1[C@H]1[C@@H](CC#N)C1(C)C,22µM*,25,-9%,12%,-26%
C=CCOC(=O)C1=C[C@H](C2CC2)[C@@H](CCCO)[C@H](OCC)O1,28µM*,/,/,/,/
CCC/C=C(\CCC)C(NS(=O)(=O)c1ccc(-c2ccccc2)cc1)c1ccc(C(=O)OC)cc1 (centres undefined),-9%,/,/,3%,-10%
O=C(Nc1ccc(NC(=O)c2ccccn2)cc1)C(=O)Nc1ccc2c(c1)OCCO2,?,/,?,1%,/
C[C@@H]1C[C@](C)(C(=O)c2ccc3ccccc3c2)C=C1c1ccc2ccccc2c1,3%,/,/,2%,-3%
CC(C)(C)C1CCC2(CC1)C(C#N)=C(SCC(=O)NC1CCCCC1)NC(=O)C2C#N (centres undefined),?,-24,?,-7%,-14%
COc1ccc(NC(=O)N2CC3(CCNCC3)C2)cc1,4%,/,/,-1%,-5%
COc1cc(Nc2ccccc2Cl)c([N+](=O)[O-])nc1[N+](=O)[O-],8%,-92*,28%,3%,25µM*
O=C1CCCc2cc(S(=O)(=O)N3CCCC(C(=O)NCc4ccccc4Cl)C3)ccc2N1 (centres undefined),/,/,4%[46 µM],/,/
CCOc1ccc(/C=C2/SC(=S)N(n3c(C)ccc3C)C2=O)cc1,?,?,?,0%,-4%
Cc1ccc(-n2nnnc2CNC(=O)C(C)C)cc1C,/,/,-3%[46 µM],/,/
Cc1ccc(SCCNS(=O)(=O)c2ccc3c(c2)OCCO3)cc1,1.4µM*,120,?,3%,-10%
C=C(C)[C@H]1CC[C@]2(CO)CC[C@]3(C)[C@@H](CC[C@H]4[C@@]5(C)CC[C@@H](O)C(C)(C)[C@@H]5CC[C@@]43C)[C@H]12,11%[20.9 µM],/,?,-2%[17.1 µM],-6%
CN(CC(=O)N1CCCCCC1)S(=O)(=O)c1ccc(Br)s1,?,32,14%,-4%,22µM*
O=C(c1cccc2ccccc12)N1CCN(c2ccc([N+](=O)[O-])c(N3CCOCC3)c2)CC1,10µM*,-20,-14%,2%,-19%
SMILES,ALDH1A1 block,PNC assembly inh,LMNA splice mod,KinaseGlo FLuc,HPGD block
COc1ccc(Nc2nnc(SCC(=O)c3cc(C)n(CC4CCCO4)c3C)s2)cc1 (centres undefined),6.3µM*,23,?,-3%,-26%
CCNc1ncc2nc(-c3cc(F)cc(F)c3)c(=O)n(C)c2n1,?,/,9%,/,/
CCC(=O)c1ccc(N2CCC(C)CC2)c(F)c1,5%,/,7%[46 µM],-1%,/
COc1ccc(Cl)cc1CSc1n[nH]c(C)n1,-5%,?,12%,17%,16µM*
O=C(NCc1ccco1)C1CCN(c2nc3ccccc3n2Cc2ccccc2F)CC1,28µM*,?,18%,1%,-15%
O=c1oc(Nc2ccccc2Cl)nc2ccccc12,?,/,/,-2%,/
COc1ccc(-c2n[nH]c(C)c2-c2cnn(-c3ccccc3)c2)c(O)c1C,9%,-11,?,10%,-12%
CC(=O)OC1CC2C(C)(C)C(O)CC(O)[C@@]2(C)C2CC[C@@]3(C)C(=CC(=O)OC3c3ccoc3)[C@]12C (some centres undefined),?,/,/,1%,20µM*
O=C(NCC1CCCO1)c1cnn2c1NC(c1ccccc1)CC2C(F)(F)F (centres undefined),6%,-27,-11%,1%,25µM*
COc1cc2c(cc1OC)C(c1c[nH]c3ccccc13)NCC2 (centres undefined),2%,/,/,1%,-4%
O=C(C[n+]1cc(-c2ccccc2)n2c1CCC2)c1cccs1,4%,/,-27%[46 µM],5%,/
Clc1ccc(-c2nc3ccncc3[nH]2)cc1,11µM*,13,-9%,?,?
CCc1ccc(NC(=O)c2c(C(=O)Nc3ccccc3)sc3nc(C)cc(=O)n23)cc1,0.89µM*,/,?,0%,/
O=C(Nc1cccc(O)c1)c1ccc(Br)cc1,8%,-128*,6%,-7%,-1%
Nc1ccc2oc(-c3cccc4ccccc34)nc2c1,?,-4,1%,-6%,22µM*
COc1ccc(-n2c(=S)[nH]c3cc(C(=O)NC4CCCCC4)ccc3c2=O)c(OC)c1,0.1µM*,/,/,-2%,/
COc1ccc(CCNC(=O)CCCCCN2C(=O)c3ccccc3C2=O)cc1,?,61,10%,2%,-13%
CCCOC(=O)CSc1nnc2ccc3ccccc3n12,/,/,9%[46 µM],/,/
Cn1c(CCN2CCCCC2)nc2cc(NS(=O)(=O)c3ccc(Cl)cc3)ccc21,?,-93*,?,-1%,-8%
CCOc1ccc(C(=S)NC2CCCCC2)cc1,8.9µM*,-14,-3%,-5%,14µM*
C=CCn1c(SCC(=O)N2CCN(c3ccc(F)cc3)CC2)nnc1-c1cccs1,?,-96*,?,16%,-11%
